Measured values taken from PubChem BioAssay AID602252 (Broad Institute, 2012).
About 2,700 (0.9%) of roughly 300,000 compounds were called active.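 Rule for the calls: active = mean inhibition of at least 30% with at least half of replicates also reaching 30%; inconclusive = no clear call, values can overlap the other calls; inactive = the rest.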 The entries come from a sample that favours actives as a whole.

Each molecule was assayed against Golgi-associated PDZ and coiled-coil motif-containing protein (Homo sapiens) (UniProt Q9HD26) (assay: untagged CAL PDZ binding inhibitors, primary screen, biochemical, fluorescence polarization, HTS (AID 602252;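 note: 0% = DMSO neutral control and 100% = excess unlabeled competitor peptide PRC23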)). Conditions: purified CAL PDZ, TMR-peptide fluorescence polarization, 1 h; at 24.9 µM; hits give high values.
O=C(O)C(=Cc1ccccc1[N+](=O)[O-])c1ccccc1 was tested, and the inhibition was -1.54% (inactive). With CC(C)(C)c1nnc2sc(SCC(O)=C(C#N)c3nc4ccccc4[nH]3)nn2c1=O the inhibition was 43.7% (active). With O=C(NCc1ccccc1Cl)C1CCN(S(=O)(=O)N2CCOCC2)CC1 the inhibition was 137% (active). For CCN1C[C@@H]2[C@@H]3C(=O)N(C)C(=O)[C@@H]3[C@](C)(C1=O)N2C(=O)c1ccccc1, the inhibition was -2.56% (inactive). COc1ccc(Nc2ncnc3sc(C)cc23)cc1 was tested, and the inhibition was 0.276% (inactive). COc1ccc2c(c1)[C@H]1[C@H](CO2)[C@H](c2ccccc2)[C@]2(C)C(=O)Nc3cc(F)c(F)cc3C(=O)N12 was tested, and the inhibition was -3.04% (inactive). With CCOC(=O)N(Cc1ccccc1)C1CC1 the inhibition was -3.68% (inactive). For COc1ccccc1N(CC(=O)N1CCCCC1)S(=O)(=O)c1ccccc1, the inhibition was -3.76% (inactive). With CCc1cccc(C)c1NC(=O)COC(=O)Cc1ccsc1 the inhibition was 5.55% (inactive). For O=C(OCC(=O)N1CCN(C(=O)c2ccco2)CC1)c1c(Cl)cccc1Cl, the inhibition was -0.558% (inactive). For CCNC(=S)Nc1cccc(Cl)c1C, the inhibition was -2.42% (inactive). For CCN(CC(=O)NCCCN1CCOCC1)S(=O)(=O)c1cc(Cl)ccc1Cl, the inhibition was 6.12% (inactive). O=C(CNC(=O)c1ccc(F)cc1)c1ccccc1 was tested, and the inhibition was -6.34% (inactive). In the case of COc1cc2c(cc1OC)C1C(=O)c3cc(OS(C)(=O)=O)c(OC)cc3C1N(C)C2=O (stereo unspecified), the inhibition is reported as -1.26% (inactive). With CCOC(=O)c1c(-c2ccccc2)csc1NC(=S)NC(=O)c1ccccc1 the inhibition was -5.36% (inactive). For COc1cccc2c1C(=O)c1c(O)c3c(c(O)c1C2=O)CC(O)(C(C)=NNC(=O)c1ccc(Cl)c(Cl)c1)CC3OC1CC(N)C(O)C(C)O1 (stereo unspecified), the inhibition was -11.4% (inactive). OCCC1CN(Cc2ccc3nsnc3c2)CCN1C1CCCCC1 (stereo unspecified) was tested, and the inhibition was 77% (active). In the case of C=CCn1c(=O)c(C(=O)Nc2ncccc2O)c(O)c2ccccc21, the inhibition is reported as -2.5% (inactive). For CCCCn1c(=S)[nH]c2cc(S(=O)(=O)N3CCCCC3)ccc21, the inhibition was 1.64% (active). In the case of COc1ccc(-c2ccc3c(c2)C2CC3CCN2CCC#N)cc1 (stereo unspecified), the inhibition is reported as -7.19% (inactive). With O=C(O)c1ccc(/C=C2\SC(=S)N(NC(=O)c3ccc(Br)cc3)C2=O)cc1 the inhibition was 15.4% (inactive). In the case of Fc1ccccc1-c1cc2cc3c(cc2cn1)OCO3, the inhibition is reported as -3.15% (inactive). For O=C(Oc1ccccc1Cl)c1ccc(N2CCOCC2)c([N+](=O)[O-])c1, the inhibition was -0.07% (inactive). CCOc1ccc(NC(=O)CN(C)CC(=O)Nc2cccc(Cl)c2C)cc1OCC was tested, and the inhibition was -7.09% (inactive). COc1ccc(C(CNC(=O)c2cccc(S(=O)(=O)Nc3ccc(Br)cc3)c2)N(C)C)cc1 (stereo unspecified) was tested, and the inhibition was -3.75% (inactive). In the case of O=C(NNC(=O)c1ccccc1O)c1ccccc1O, the inhibition is reported as -3.61% (inactive). In the case of CN(Cc1ccc(F)cc1)C(=O)COc1ccc2ccccc2c1, the inhibition is reported as -2.25% (inactive). COc1ccc(Nc2ncnc3ccc(Br)cc23)c(OC)c1 was tested, and the inhibition was -10.3% (inactive). For Cc1ccc(OCC(=O)Nc2ccc(C(=O)O)cc2NC(=O)COc2ccc(C)c(C)c2)cc1C, the inhibition was 56.8% (active). For C=CC(=O)Nc1ccc(Nc2ccnc(Nc3ccc(N4CCN(C)CC4)cc3)n2)cc1, the inhibition was -0.863% (inactive). In the case of O=C(NCc1ccc2c(c1)OCO2)c1cc(F)c(F)cc1Cl, the inhibition is reported as -5.1% (inactive). For CCCCNC(=O)C(C)N(CCN(C)C)C(=O)CCCN1C(=O)NC(c2ccc(Cl)cc2)C(C(=O)OCc2ccccc2)=C1C (stereo unspecified), the inhibition was -4.12% (inactive). In the case of CCN1CCN(CCNC(=O)c2ccc3c(c2)NC(=O)/C(=C\c2ccc(OC)c(OC)c2)S3)CC1, the inhibition is reported as 55.5% (active). COc1ccc(N2CCN(C(CNS(=O)(=O)c3ccc(C)cc3)c3ccccc3)CC2)cc1 (stereo unspecified) was tested, and the inhibition was -2.12% (inactive). For O=C(CNCCO)NC12CC3CC(CC(C3)C1)C2, the inhibition was 40.5% (active). For CCCN(CC(=O)NC(=O)NC1CCCCC1)CC(=O)Nc1cc(Cl)ccc1Cl, the inhibition was -3.68% (inactive). For COc1cccc(/C=C/c2ccc3ccccc3n2)c1OC(C)=O, the inhibition was -0.936% (inactive). For O=C1NCC(Nc2ccccc2)C(=O)N1 (stereo unspecified), the inhibition was 1.56% (inactive). With CC(C)(C)S(=O)(=O)N1Cc2cc(CO)cc(CCO)c2[C@H]1CCO the inhibition was -1.94% (inactive). COc1cc(OC)cc(-c2nnc(N(C)C(=O)c3ccncc3)s2)c1 was tested, and the inhibition was -5.84% (inactive). In the case of CC1(C)C(=O)CCC2(C)C1=CCC1C2C(=O)CC2(C)C1CCC2(O)C(=O)CO (stereo unspecified), the inhibition is reported as -4.84% (inactive). Cc1cc(C)c(C#N)c(N2CCC(C(N)=O)CC2)n1 was tested, and the inhibition was 47.5% (active). CN(C(=O)c1cccc(NC(=O)Cc2ccc(NC(=O)C3CCCN(C(=O)C4CCCC4)C3)cc2)c1)C1CCC1 (stereo unspecified) was tested, and the inhibition was 4.34% (inactive). With CC(=O)OCC1(O)CC23CCC4c5ccoc5CCC4(C)C2CCC1C3 (stereo unspecified) the inhibition was -3.61% (inactive). In the case of Fc1ccc(NC(=S)N2CCc3[nH]c4ccccc4c3C2)cc1, the inhibition is reported as 0.223% (inactive). With Nc1ncnc2c1ncn2[C@@H]1O[C@H](CNCc2cccn2-c2nccs2)[C@@H](O)[C@H]1O the inhibition was -2.1% (inactive). With Cc1nc2c(c(C)nn2-c2ccccc2)c(C)c1C the inhibition was 45.7% (active). In the case of COC(=O)Nc1sc2nc(C)cc(C)c2c1-n1cccc1, the inhibition is reported as 0.432% (inactive). For CC(=O)c1c(C)[nH]c(C(=O)OCC(=O)Nc2c(C)cccc2C)c1C, the inhibition was 4.23% (inactive). In the case of O=C1C=CN2CCCC2CC1 (stereo unspecified), the inhibition is reported as -1.74% (inactive). With CC(C)c1nc2ccc(C(=O)O)cc2[nH]1 the inhibition was 1.18% (inactive). With CN1CCN(S(=O)(=O)c2ccc(N3CCN(c4ccccc4O)CC3)c([N+](=O)[O-])c2)CC1 the inhibition was -6.2% (inactive). In the case of CN(Cc1ccccc1)C(=O)c1ccc(COc2ccccc2)cc1, the inhibition is reported as -2.72% (inactive). In the case of CC(C)Cc1nnc(NC(=O)CCc2ccccc2)s1, the inhibition is reported as -1.93% (inactive). In the case of Fc1ccc2cnc(-c3ccccc3)cc2c1, the inhibition is reported as -0.668% (inactive). With COc1cc(OC)cc(-c2sc3ccc(OC)cc3c2-c2ccc3cc[nH]c3c2)c1 the inhibition was -4.97% (inactive). In the case of Cc1cc(=O)oc2cc(OCC(=O)Nc3nnc(C4CC4)s3)ccc12, the inhibition is reported as 51.4% (active). With O=C(CSc1nnc(CN2CCCC2)n1-c1ccc(F)cc1)c1ccc2c(c1)OCO2 the inhibition was -2.04% (inactive). In the case of O=[N+]([O-])c1ccc(COc2ccccc2CN2CCOCC2)cc1, the inhibition is reported as 0.702% (inactive). For O=C(CN1C(=O)NC2(CCCCCC2)C1=O)Nc1ccc([N+](=O)[O-])cc1, the inhibition was -4.3% (inactive). In the case of N#CCCN1CCN(S(=O)(=O)c2ccc(S(=O)(=O)NC3CCCCC3)cc2)CC1, the inhibition is reported as 49.3% (active). O=C(CSC(=S)N1CCCCC1)c1c(F)cccc1F was tested, and the inhibition was 79.2% (active). With CN(Cc1ccccc1)C(=O)COc1ccccc1 the inhibition was 34.5% (active). COc1cc(NC(=O)c2[nH]cnc2C(N)=O)cc(C(=O)Nc2cccc(C(F)(F)F)c2)c1 was tested, and the inhibition was -1.42% (inactive). With COCCN1C(=O)c2oc3c(C)cc(C)cc3c(=O)c2C1c1cccc(O)c1 (stereo unspecified) the inhibition was 47.9% (active). In the case of CC1(c2ccc3ccccc3c2)NC(=O)NC1=O (stereo unspecified), the inhibition is reported as -8.76% (inactive). In the case of CC(=O)c1ccc(NC(=O)CSC(=S)N2CCCC2)cc1, the inhibition is reported as -3.19% (inactive). With C/C(=C\c1ccco1)CN1CCC(N2CCC(C(=O)N3CCOCC3)CC2)CC1 the inhibition was 5.25% (inactive). In the case of O=C(NCCN1CCOC1=O)C1CCC(=O)N(CCc2ccc(Cl)cc2)C1 (stereo unspecified), the inhibition is reported as -3.91% (inactive). For CN(C(=O)c1cccc(NC(=O)C2CCN(C(=O)OC(C)(C)C)CC2)c1)C1CCC1, the inhibition was -3.04% (inactive). In the case of O=C(Nc1c(Br)cc2c(c1Br)Cc1cc([N+](=O)[O-])ccc1-2)C(Cl)Cl, the inhibition is reported as -7.68% (inactive). For COc1ccc2oc(N)nc2c1, the inhibition was -0.189% (inactive). For CC(=O)Nc1ccc(NC(=O)COc2ccc(-c3ccccc3)cc2)cc1, the inhibition was -4.37% (inactive). O=C(CCC1CCCN(Cc2ccc(O)c(Cl)c2)C1)NCc1ccccc1F (stereo unspecified) was tested, and the inhibition was -4.54% (inactive). COc1ccc(C(=O)NCc2nnc(SCC(=O)Nc3cccc(OC)c3)o2)cc1 was tested, and the inhibition was -4.41% (inactive). For COc1ccccc1N(CCOc1ccccc1)S(=O)(=O)c1ccccc1, the inhibition was 71% (active). In the case of CC(C)N(C(=O)[C@H]1C[C@H](CC(=O)NC(C)(C)C)C(=O)N2CCc3c([nH]c4ccc(Cl)cc34)[C@]12C)C(C)C, the inhibition is reported as 1.76% (inactive). Cc1ccc(NC(=O)CCC(=O)N2CCC(c3ccccc3)=N2)cc1S(=O)(=O)N1CCCCC1 was tested, and the inhibition was -3.11% (inactive). With O=C(c1cc(COc2cccc(C(F)(F)F)c2)on1)N1CCSCC1 the inhibition was -4.68% (inactive). In the case of O=C(NCc1ccccc1Cl)C1CCN(S(=O)(=O)c2cccc3nonc23)CC1, the inhibition is reported as -3.79% (inactive). Cc1sc2ncnc(N3CCC(C(=O)Nc4ccc(F)cc4Cl)CC3)c2c1C was tested, and the inhibition was -2.24% (inactive). In the case of COc1ccc(S(=O)(=O)Nc2ccc(O)c(Sc3nc4ccccc4s3)c2)cc1, the inhibition is reported as 40.1% (active). O=C(COC(=O)c1ccccn1)NNC(=O)c1ccc(Br)cc1 was tested, and the inhibition was -0.344% (inactive). For Cc1c(NS(=O)(=O)c2cccc(C(=O)Nc3ccc(SC(F)F)cc3)c2)c(=O)n(-c2ccccc2)n1C, the inhibition was -2.68% (inactive). For Cc1ccc(CS(=O)Cc2ccc(C(=O)N3CCOCC3)o2)cc1 (stereo unspecified), the inhibition was 61.7% (active). CSCC(NS(=O)(=O)c1ccc(C)cc1)C(=O)O (stereo unspecified) was tested, and the inhibition was 2.04% (inactive).
